Laboratory results reported in PubChem BioAssay AID743449 (Broad Institute, 2014).
About 90 (0.9%) of roughly 9,900 compounds were called active. Roughly 2% stayed inconclusive and do not appear here.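 How the source made its calls: active means mean normalized replicate activity at least 50 and at least half of replicates each reaching 50; inconclusive means only one of the two criteria met; inactive means neither criterion met.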 The entries come from a sample that favours actives as a whole.

Experiment: reduction of CTGF mRNA in DLD1 cells – DLD1 colon cancer cells, RT-qPCR, single point, primary screen (AID 743449);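 further: 0% = neutral control wells and 100% = dasatinib control wells; higher means stronger suppression of CTGF expression like dasatinib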
Conditions: 24 h, at 12.5 µM, hits give high values

Structure (SMILES) | inhibition
C[C@H]1CN([C@@H](C)CO)C(=O)c2cccc(NC(=O)c3ccc(-c4nccs4)cc3)c2O[C@@H]1CN(C)C(=O)Nc1ccc(C(F)(F)F)cc1 | 72.5% (active)
C[C@@H]1CN([C@H](C)CO)C(=O)Cc2cc(NS(=O)(=O)c3cccs3)ccc2O[C@@H]1CN(C)CC1CCCCC1 | 1.75% (inactive)
CN1C(=O)c2cc(NC(=O)Cc3cccs3)ccc2OC[C@H]2O[C@H](CC(=O)NCCc3ccncc3)CC[C@@H]21 | -70.9% (inactive)
C[C@H]1CN([C@@H](C)CO)C(=O)c2cc(NS(=O)(=O)c3cn(C)cn3)ccc2O[C@H]1CN(C)S(=O)(=O)c1ccc(F)cc1 | -21.9% (inactive)
C[C@H](CO)N1C[C@H](C)[C@H](CN(C)Cc2ccc3c(c2)OCCN3C)OCc2ccccc2-c2ccccc2C1=O | -137% (inactive)
C[C@H](CO)N1C[C@H](C)[C@H](CN(C)C(=O)Nc2ccc(-c3ccccc3)cc2)OCc2ccccc2-c2ccccc2C1=O | 28.1% (inactive)
O=C(Nc1ccc(C(F)(F)F)cc1)Nc1ccc2c(c1)[C@H]1C[C@H](CC(=O)N3CCc4ccccc4C3)O[C@H](CO)[C@H]1O2 | 41.9% (inactive)
O=C(Nc1ccc2c(c1)[C@H]1C[C@H](CC(=O)N3CCc4ccccc4C3)O[C@H](CO)[C@H]1O2)c1ccc2c(c1)OCO2 | 17% (inactive)
CO[C@@H](CN(C)Cc1cc(F)ccc1F)[C@@H](C)CN([C@H](C)CO)S(=O)(=O)c1ccc(C)cc1 | 14.9% (inactive)
COCc1cn(CC[C@@H]2CC[C@@H](NC(=O)Nc3c(C)noc3C)[C@@H](CO)O2)nn1 | 4.39% (inactive)
O=C(C[C@H]1CC[C@H]2NC[C@H](O)COC[C@@H]2O1)N1CCc2ccccc2C1 | 1.25% (inactive)
C[C@H]1CN([C@@H](C)CO)C(=O)c2ccccc2-c2ccccc2CO[C@H]1CN(C)S(=O)(=O)c1cn(C)cn1 | 10.4% (inactive)
CC(C)(C)[S@@](=O)N1Cc2cc(C(=O)NCc3ccccn3)nc(-c3cccc(-c4ccccc4F)c3)c2[C@H]1CCO | -29.9% (inactive)
CCNC(=O)[C@@H]1[C@@H](CO)[C@@H]2Cn3c(cccc3=O)[C@H]1N2C(=O)Nc1cc(F)ccc1F | -43% (inactive)
C[C@H]1CN([C@@H](C)CO)C(=O)c2cc(C#Cc3ccccc3)cnc2O[C@H]1CN(C)C(=O)c1ccccc1 | 65.3% (active)
C/C=C/c1ccc([C@@H]2[C@H](CO)N(CC3CCCC3)C23CN(S(=O)(=O)CC)C3)cc1 | -25.3% (inactive)
CCCNC(=O)N1[C@H](C#N)[C@@H](c2ccc(C#Cc3cccc(F)c3)cc2)[C@@H]1CO | 69.7% (active)
COc1ccc2c3c(n(C)c2c1)[C@@H](CO)N(C(=O)Nc1ccc(F)cc1)CC31CCN(C(=O)c2ccc3c(c2)OCO3)CC1 | 8.8% (inactive)
C/C=C/c1ccc([C@H]2[C@@H](CO)N(C(=O)Nc3ccccc3F)[C@H]2C#N)cc1 | 23.1% (inactive)
CC(=O)N1CCCCN2[C@@H](CO)[C@H](c3ccc(-c4ccccc4)cc3)[C@@H]2C1 | 62% (active)

Structure (SMILES) | inhibition
O=C(C[C@H]1CC[C@@H](NC(=O)c2cccnc2)[C@@H](CO)O1)NCc1ccc(Cl)c(Cl)c1 | 26.4% (inactive)
OC[C@@H]1[C@H](c2ccc(C#Cc3ccccc3F)cc2)[C@@H]2CN(CC3CCOCC3)CCCCN12 | -33.6% (inactive)
C[C@@H]1CN([C@H](C)CO)C(=O)c2ccccc2-c2ccccc2CO[C@@H]1CN(C)Cc1ccc2c(c1)OCCN2C | 68.3% (active)
O=C(CC1CC1)N1CC(=O)N2[C@@H](CO)[C@H](c3ccc(/C=C/c4ccccc4)cc3)[C@@H]2C1 | 52.4% (active)
COc1ccc2c3c(n(C)c2c1)[C@@H](CO)N(CC1CC1)CC31CN(S(=O)(=O)c2cn(C)cn2)C1 | 10% (inactive)
Cc1noc(C)c1S(=O)(=O)N(C)C[C@H]1OCCCC[C@@H](C)Oc2ccc(NC(=O)CCC(F)(F)F)cc2C(=O)N([C@@H](C)CO)C[C@H]1C | -10.5% (inactive)
O=C(Nc1ccc(F)cc1)N1CC(=O)N2[C@H](C1)[C@@H](c1ccc(-c3cccc(F)c3)cc1)[C@@H]2CO | -72.3% (inactive)
CO[C@H]1CN(C)C(=O)c2cc(NC(=O)Nc3ccccc3F)ccc2OC[C@H](C)N(CCC(F)(F)F)C[C@@H]1C | 65.1% (active)
CO[C@H](CN(C)S(=O)(=O)c1ccc(C)cc1)[C@@H](C)CN([C@H](C)CO)S(=O)(=O)c1cccc(Cl)c1 | 32.6% (inactive)
CCCN1C[C@H](C)[C@@H](OC)CN(C)C(=O)c2cc(NS(=O)(=O)c3ccccc3)ccc2OC[C@H]1C | 2.69% (inactive)
C[C@@H]1CN([C@@H](C)CO)C(=O)c2ccccc2-c2ccccc2CO[C@H]1CN(C)C(=O)Nc1cccc(C(F)(F)F)c1 | 64.7% (active)
CCC(=O)N1C[C@H](C)[C@@H](OC)CN(C)C(=O)c2ccc(NC(=O)CC(F)(F)F)cc2OC[C@@H]1C | -9.99% (inactive)
C[C@H]1CN([C@@H](C)CO)C(=O)c2ccccc2-c2ccccc2CO[C@H]1CN(C)Cc1cccc2c1OCCCO2 | 24% (inactive)
C[C@@H]1CN([C@@H](C)CO)C(=O)c2c(c3ccccc3n2C)-c2ccccc2CO[C@H]1CN(C)S(=O)(=O)c1ccc([N+](=O)[O-])cc1 | 7.85% (inactive)
O=C(C[C@@H]1C=C[C@H](NC(=O)c2cnccn2)[C@H](CO)O1)NCc1ccccc1F | 7.69% (inactive)
C[C@H]1CN([C@@H](C)CO)C(=O)c2ccccc2-c2ccccc2CO[C@H]1CN(C)Cc1ccc2c(c1)OCCN2C | -29.2% (inactive)
C[C@H]1CC=CC[C@H](c2cccc(Cl)c2)NC(=O)[C@@H](Cc2ccccc2)N(C)C(=O)c2ccccc2O1 (mixture of isomers) | -83.3% (inactive)
CCc1nc(N2[C@@H](C#N)[C@@H](c3ccccc3-c3ccc(F)cc3)[C@@H]2CO)sc1C | 10.1% (inactive)
C[C@H](O)C#Cc1ccc([C@@H]2[C@H]3CN(C(=O)c4ccc5c(c4)OCO5)CCCCN3[C@H]2CO)cc1 | -48.5% (inactive)
C/C=C/c1cccc(-c2nc(C(=O)N3CCCCC3)cc3c2[C@@H](CCO)N(C(=O)NC(C)C)C3)c1 | -19.7% (inactive)

Structure (SMILES) | inhibition
O=C(Cc1cccnc1)N1[C@H](CNCC2CCC2)[C@H](c2ccccc2)[C@@H]1CO | -21.2% (inactive)
O=C(C[C@H]1CC[C@H]2[C@@H](COC[C@@H](O)CN2C(=O)c2ccc3c(c2)OCO3)O1)NC1CCC1 | 11% (inactive)
O=C(NCC1CC1)[C@H]1[C@H](CO)[C@H]2Cn3c(ccc(-c4cccnc4)c3=O)[C@H]2N1Cc1cocn1 | -2.27% (inactive)
CC(C)(C)[S@](=O)N1Cc2cc(C(=O)NC3CCC3)nc(-c3cccc(-c4ccccc4F)c3)c2[C@@H]1CCO | 41% (inactive)
C[C@@H]1CN([C@H](C)CO)C(=O)c2cccc(NC(=O)c3nc4ccccc4s3)c2O[C@H]1CN(C)C(=O)Nc1ccc2c(c1)OCO2 | 73% (active)
CN1C(=O)c2cc(NC(=O)c3cccc(Cl)c3)ccc2OC[C@H]2O[C@@H](CC(=O)NC3CCCCC3)CC[C@H]21 | 19.3% (inactive)
COc1ccccc1C#Cc1ccc([C@@H]2[C@@H](C#N)N(C(=O)C3CCC3)[C@@H]2CO)cc1 | 21% (inactive)
CCCC#Cc1ccc2c(c1)O[C@@H](CN(C)Cc1ccccn1)[C@@H](C)CN([C@@H](C)CO)S2(=O)=O | -16.9% (inactive)
CN1CCN(C(=O)C[C@H]2CC[C@@H]3[C@@H](COc4ccc(NC(=O)C5CCOCC5)cc4C(=O)N3C)O2)CC1 | 27.7% (inactive)
COc1ccccc1-c1cccc(-c2nc(C(=O)NCc3ccncc3)cc3c2[C@@H](CCO)N([S@](=O)C(C)(C)C)C3)c1 | 20% (inactive)
C[C@H]1CN([C@@H](C)CO)C(=O)c2ccccc2-c2ccccc2CO[C@H]1CN(C)Cc1ccccc1C(F)(F)F | 12.5% (inactive)
CN1CCN(C(=O)C[C@@H]2CC[C@H]3[C@@H](COc4ccc(NC(=O)C5CCOCC5)cc4C(=O)N3C)O2)CC1 | 51.1% (active)
C[C@H](CO)N1C[C@H](C)[C@@H](CN(C)S(C)(=O)=O)Oc2ncc(-c3ccc(F)cc3)cc2C1=O | 15.8% (inactive)
CCCC(=O)N1CCC2(CC1)CN[C@H](CO)c1[nH]c3cc(OC)ccc3c12 | 2.25% (inactive)
COc1cccc(-c2ccc([C@H]3[C@H](C#N)N(C(=O)Cc4ccncc4)[C@H]3CO)cc2)c1 | -33.7% (inactive)
C[C@@H]1CN([C@@H](C)CO)C(=O)c2cc(NC(=O)Cc3ccccc3)ccc2O[C@@H](C)CCCCO[C@H]1CN(C)Cc1ccncc1 | 2.97% (inactive)
O=C(c1cccc(F)c1)N1CCCCN2[C@H](CO)[C@H](c3ccc(C#CC4(O)CCCC4)cc3)[C@H]2C1 | 11.6% (inactive)
C[C@H](CO)N1C[C@H](C)[C@H](CN(C)C(=O)Nc2ccc(-c3cccs3)cc2)OCc2cnnn2CCCC1=O | 13.8% (inactive)
Cc1ccc(S(=O)(=O)N2CC[C@@H]3[C@H]2c2cc(-c4cccc(C(=O)N(C)C)c4)ccc2N[C@@H]3CO)cc1 | 68.4% (active)
